This is part of a sample that, as a whole, favours compounds with a hit. Of some 83,000 tested, about 20% had one in any assay.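 Plates (96-well) were seeded with cells, treated with compound at one concentration, and incubated for 48 hours before percent growth was determined.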 A number with no mark means an inactive call. Calls of active or inactive are those of the source. Rule for the calls: active = growth percent below 10; inactive = the rest.

Among the data in PubChem BioAssay (NCI) are growth values, retold here.

Assay in all cases: NCI-60 one-dose screen, 48 h (100 = growth as untreated, 0 = no growth, -100 = all killed)
Holding throughout (details): 10 µM unless noted

Assay [1] concerns T-47D breast.
Assay [2] has as its system BT-549 breast.
In assay [3] the test system is MDA-MB-435 melanoma.
The subject of assay [4] is SW-620 colon.
Assay [5] relates to MCF7 breast.
For assay [6], the system named is HCT-116 colon.
The test system of assay [7] is HCC-2998 colon.
Assay [8] concerns KM12 colon.

In the case of `O=c1[nH]c2ccccc2n1C1CCN(CCOc2ccccc2)CC1`, the growth is 87.5% in assay [1]; 90.3% in assay [2]; 97.7% in assay [3]; 103% in assay [4]; 81.3% in assay [5]; 84.7% in assay [6]. Besides, the figures for the growth in assay [7] and in assay [8] were 98.5% and 96.9%, respectively.
With `COc1cccc(C(=O)NCCCNc2cc(-c3cn(-c4ccccc4)nc3-c3cccc(OC)c3)ccn2)c1`, the growth in assay [1] was -4.96% (active); in assay [2], 11%; in assay [3], 40.2%; in assay [4] it was 54.4%; in assay [5] it was 37.5%; in assay [6], 30.5%. The figures for the growth in assay [7] and in assay [8] were 61.2% and 43.5%, respectively.
On to `Cc1ccccc1NC(=O)N/C(N)=N/c1nc(-c2cccc([N+](=O)[O-])c2)cs1`, for which the growth was 35.7% in assay [1]; 51% in assay [2]; -19.7% (active) in assay [3]; 31.1% in assay [4]; 22.4% in assay [5]; 20.6% in assay [6]. Also, the values for the growth in assay [7] and in assay [8] were 39.6% and 31.2%, respectively.
Turning to `Cc1nn(-c2ccccc2)c2nc3c(c(-c4ccc(Cl)cc4)c12)CNC1(CCSCC1)N3`, the growth in assay [1] was 84.3%; in assay [2], 109%; in assay [3], 99.8%; in assay [4] it was 92.8%; in assay [5], 93%; in assay [6] it was 90.7%. In addition, the growth in assay [7] is 101%; in assay [8] it was 98.3%.
As to `CCn1c(C)nc2cc(C(N)=O)ccc21`, the growth in assay [1] was 113%; in assay [2], 111%; in assay [3], 131%; in assay [4], 100%; in assay [5], 91.5%; in assay [6], 94.6%. Moreover, the results for the growth in assay [7] and in assay [8] were 96.9% and 107%, respectively.
With `N/C(=N\c1nc2ccccc2s1)NC(=O)Nc1cccc(Cl)c1`, the growth in assay [1] is 42.6%; in assay [2], 42.8%; in assay [3], 1.08% (active); in assay [4] it was 31.9%; in assay [5] it was 21.2%; in assay [6], 16%. For the same compound, the figures for the growth in assay [7] and in assay [8] were 73% and 22.9%, respectively.
With `COc1ccc2[nH]c(O)c(/C=c3/cc4c(c(-c5ccc(F)c(OC)c5)n3)=Nc3ccccc3-4)c2c1`, the growth was 89.6% in assay [1]; 84.1% in assay [2]; 6.77% (active) in assay [3]; -23.2% (active) in assay [4]; 1.29% (active) in assay [5]; -91% (active) in assay [6]. Besides, the values for the growth in assay [7] and in assay [8] were -0.339% (active) and 13.1%, respectively.
With `N#C/C(=C/C=C/c1cccc(Cl)c1)S(=O)c1ccccc1` (configuration not stated), the growth in assay [1] was -47.2% (active); in assay [2], -69.3% (active); in assay [3] it was -35.4% (active); in assay [4], -58.9% (active); in assay [5], -52.5% (active); in assay [6] it was -86.3% (active). Besides, the growth in assay [7] was -88.7% (active); in assay [8], -47.7% (active).
For `Cc1ccc(/C=C/c2c(C(=O)/C=C/c3ccc(C(F)(F)F)cc3)c(C)nc3ccccc23)cc1`, the growth in assay [1] is -13.1% (active); in assay [2], -30.6% (active); in assay [3], -87.9% (active); in assay [4], -43.2% (active); in assay [5], -14.4% (active); in assay [6] it was -56.8% (active). In addition, the growth is -74.3% (active) in assay [7] and -70% (active) in assay [8].
Consider `O=[N+]([O-])c1ccc(Sc2cccc[n+]2[O-])c2nonc12`, for which the growth in assay [1] is 54.9%; in assay [2], 109%; in assay [3], 97.9%; in assay [4], 23.5%; in assay [5] it was 25.5%; in assay [6], 2.05% (active). Besides, the growth in assay [7] is 98.4%; in assay [8] it was 68.6%.
On to `CC(C)(C)C(CCc1ccc(Cl)cc1)N1CCN(C2CCCCC2)CC1` (configuration not stated), for which the growth was 23.2% in assay [1]; 50% in assay [2]; 39.2% in assay [3]; 35% in assay [4]; 31.6% in assay [5]; 17.5% in assay [6]. The results for the growth in assay [7] and in assay [8] were 27% and 36.8%, respectively.
Regarding `Cc1nc2ccccc2c(/C=C/c2ccc(Cl)cc2)c1C(=O)/C=C/c1ccc(F)cc1`, the growth is 17.7% in assay [1]; 13.9% in assay [2]; -21.3% (active) in assay [3]; -19.6% (active) in assay [4]; 17.6% in assay [5]; -70.5% (active) in assay [6]. Besides, the growth in assay [7] was -67.3% (active); in assay [8], 21.2%.
`Cc1ccc(N(C(=O)CCc2c[nH]c3ccccc23)[C@H](C(=O)Nc2ccc(Cl)cc2)c2cccc([N+](=O)[O-])c2)cc1`: the growth in assay [1] is 72.5%; in assay [2], 69.7%; in assay [3], 81.3%; in assay [4], 69.1%; in assay [5], 90.1%; in assay [6] it was 79.8%. Besides, the growth in assay [7] was 87.8%; in assay [8], 60.6%.
As for `COc1ccc(-c2csc(C3=C(O)CN(CCCN4CCCC4=O)C3=N)n2)cc1OC`, the growth is 86.5% in assay [1]; 100% in assay [2]; 116% in assay [3]; 103% in assay [4]; 109% in assay [5]; 88.7% in assay [6]. For the same compound, the results for the growth in assay [7] and in assay [8] were 98.3% and 104%, respectively.
